Records with an inconclusive call do not appear. Activity calls are given as the source filed them. The calls were made as follows, unless noted: active = hit-call score of the fitted dose curve at least 0.9, where 1 is the maximum; inactive = score below 0.9.
How the values were obtained:
[1] = molecular target: Glucocorticoid receptor (Homo sapiens) (UniProt P04150); test: ATG_GR_TRANS: Attagene TRANS-FACTORIAL HepG2 Assay for human Glucocorticoid Receptor (GR) (AID 2282978; active = hit-call score of the fitted dose curve at least 0.9, where 1 is the maximum;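 also: activators score as hits since higher reporter transcript over DMSO is fitted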); conditions: HepG2 Attagene TRANS GR reporter, mRNA transcription
Sequence of Glucocorticoid receptor (Homo sapiens) (P04150 whole entry, looked up, the tested form may be a part): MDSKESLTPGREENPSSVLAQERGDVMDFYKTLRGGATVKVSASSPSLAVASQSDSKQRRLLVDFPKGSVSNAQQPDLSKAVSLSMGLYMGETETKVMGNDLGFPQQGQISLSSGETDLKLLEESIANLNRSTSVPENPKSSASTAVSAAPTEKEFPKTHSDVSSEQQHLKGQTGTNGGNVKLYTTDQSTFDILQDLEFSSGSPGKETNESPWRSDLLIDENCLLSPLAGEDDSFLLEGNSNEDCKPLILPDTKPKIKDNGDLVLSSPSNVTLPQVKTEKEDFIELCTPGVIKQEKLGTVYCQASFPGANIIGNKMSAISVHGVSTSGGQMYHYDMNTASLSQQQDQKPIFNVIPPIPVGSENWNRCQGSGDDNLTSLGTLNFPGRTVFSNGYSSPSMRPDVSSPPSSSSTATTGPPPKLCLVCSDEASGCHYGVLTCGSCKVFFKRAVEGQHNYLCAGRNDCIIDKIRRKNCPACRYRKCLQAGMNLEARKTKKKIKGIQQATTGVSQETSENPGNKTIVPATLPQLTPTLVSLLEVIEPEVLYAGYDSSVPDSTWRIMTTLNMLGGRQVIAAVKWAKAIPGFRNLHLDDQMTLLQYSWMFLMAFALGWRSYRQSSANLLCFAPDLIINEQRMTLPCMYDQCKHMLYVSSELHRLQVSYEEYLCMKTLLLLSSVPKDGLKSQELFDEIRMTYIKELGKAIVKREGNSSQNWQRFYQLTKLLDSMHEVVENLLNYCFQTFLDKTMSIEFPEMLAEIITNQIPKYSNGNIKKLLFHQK
How it was run: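 Exogenous NR-GAL4 fusion activity was assessed through induced GAL4-UAS reporter transcripts in transfected human HepG2 cells, quantified after 24 h by RT-PCR and fluorescent capillary electrophoresis with DMSO as baseline.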

[2] = molecular target: Bile acid receptor (Homo sapiens) (UniProt Q96RI1); test: ATG_FXR_TRANS: Attagene TRANS-FACTORIAL HepG2 Assay for Farnesoid X Receptor (FXR) (AID 2282979; active = hit-call score of the fitted dose curve at least 0.9, where 1 is the maximum;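 also: hits raise reporter mRNA above DMSO so AC50 marks FXR activation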); conditions: HepG2 Attagene TRANS FXR-GAL4 reporter transcription
Sequence of Bile acid receptor (Homo sapiens) (Q96RI1 whole entry, looked up, the tested form may be a part): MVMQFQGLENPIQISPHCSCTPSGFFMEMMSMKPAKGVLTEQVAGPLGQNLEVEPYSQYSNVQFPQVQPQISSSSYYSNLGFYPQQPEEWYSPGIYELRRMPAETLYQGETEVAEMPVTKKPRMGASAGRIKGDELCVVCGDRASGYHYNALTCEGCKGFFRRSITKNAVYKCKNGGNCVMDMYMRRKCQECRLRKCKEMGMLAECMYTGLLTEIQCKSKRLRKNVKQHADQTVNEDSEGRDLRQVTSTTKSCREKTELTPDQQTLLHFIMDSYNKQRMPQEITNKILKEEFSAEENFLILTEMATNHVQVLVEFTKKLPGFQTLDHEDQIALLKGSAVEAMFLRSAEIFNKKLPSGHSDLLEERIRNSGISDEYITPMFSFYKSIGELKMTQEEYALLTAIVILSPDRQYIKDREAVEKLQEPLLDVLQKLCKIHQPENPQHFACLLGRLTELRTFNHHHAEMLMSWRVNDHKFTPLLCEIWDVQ
How it was run: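 HepG2 cells were transiently transfected with GAL4-UAS reporters driven by chimeric NR-Gal4 proteins and dosed for 24 h. Reporter mRNA was quantified by RT-PCR, fluorescent labelling, HpaI digestion and capillary electrophoresis, with gain of signal scored versus DMSO.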

[3] = ATG_M_32_TRANS: Attagene TRANS-FACTORIAL HepG2 Assay for M32 Transcription Factor (Internal Marker) (AID 2282984; active = hit-call score of the fitted dose curve at least 0.9, where 1 is the maximum;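 also: transcript level of a background control reporter unit measured by RT-PCR and capillary electrophoresis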); conditions: HepG2 Attagene TRANS M32 internal marker reporter
How it was run: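 Cell-based TRANS-format assay in HepG2: exogenous chimeric GAL4 reporter units transiently expressed, compounds applied 24 h. Reporter mRNA detected by RT-PCR plus capillary electrophoresis; this readout is an internal background marker.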

[4] = molecular target: Nuclear receptor subfamily 4 group A member 2 (Homo sapiens) (UniProt P43354); test: ATG_NURR1_TRANS: Attagene TRANS-FACTORIAL HepG2 Assay for human Nuclear Receptor Related Protein 1 (NURR1) (AID 2282985; active = hit-call score of the fitted dose curve at least 0.9, where 1 is the maximum); conditions: HepG2 Attagene TRANS reporter, mRNA readout
Sequence of Nuclear receptor subfamily 4 group A member 2 (Homo sapiens) (P43354 whole entry, looked up, the tested form may be a part): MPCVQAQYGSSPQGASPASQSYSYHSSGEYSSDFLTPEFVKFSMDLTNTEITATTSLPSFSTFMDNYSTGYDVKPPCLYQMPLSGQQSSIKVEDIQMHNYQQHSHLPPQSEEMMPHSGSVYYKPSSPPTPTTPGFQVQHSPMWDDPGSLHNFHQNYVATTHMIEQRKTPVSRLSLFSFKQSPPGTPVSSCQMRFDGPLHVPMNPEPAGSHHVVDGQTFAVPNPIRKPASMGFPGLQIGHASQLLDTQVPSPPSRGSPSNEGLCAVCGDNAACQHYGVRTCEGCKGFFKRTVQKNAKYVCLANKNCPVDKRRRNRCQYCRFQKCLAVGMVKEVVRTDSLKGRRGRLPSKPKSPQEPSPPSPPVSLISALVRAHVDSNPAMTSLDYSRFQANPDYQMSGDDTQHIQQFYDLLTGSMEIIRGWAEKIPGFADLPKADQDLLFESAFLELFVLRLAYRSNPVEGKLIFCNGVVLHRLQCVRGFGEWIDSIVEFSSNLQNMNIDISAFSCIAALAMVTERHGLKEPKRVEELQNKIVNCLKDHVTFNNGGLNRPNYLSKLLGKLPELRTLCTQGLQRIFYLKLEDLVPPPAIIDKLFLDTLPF
How it was run: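 Measures transcriptional activation by an exogenous NR-Gal4 chimera in transfected HepG2 liver cells. After 24 h, reporter RNA is reverse-transcribed, amplified and resolved by capillary electrophoresis; DMSO defines baseline.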

[5] = molecular target: Transcriptional activator Myb (Homo sapiens) (UniProt P10242); test: ATG_Myb_CIS: Attagene CIS-FACTORIAL HepG2 Assay for human Myeloblastosis (Myb) Proto-Oncogene Transcription Factor (AID 2282986); conditions: HepG2 Attagene CIS-FACTORIAL Myb reporter transcription; actives raise or lower the signal
Sequence of Transcriptional activator Myb (Homo sapiens) (P10242 whole entry, looked up): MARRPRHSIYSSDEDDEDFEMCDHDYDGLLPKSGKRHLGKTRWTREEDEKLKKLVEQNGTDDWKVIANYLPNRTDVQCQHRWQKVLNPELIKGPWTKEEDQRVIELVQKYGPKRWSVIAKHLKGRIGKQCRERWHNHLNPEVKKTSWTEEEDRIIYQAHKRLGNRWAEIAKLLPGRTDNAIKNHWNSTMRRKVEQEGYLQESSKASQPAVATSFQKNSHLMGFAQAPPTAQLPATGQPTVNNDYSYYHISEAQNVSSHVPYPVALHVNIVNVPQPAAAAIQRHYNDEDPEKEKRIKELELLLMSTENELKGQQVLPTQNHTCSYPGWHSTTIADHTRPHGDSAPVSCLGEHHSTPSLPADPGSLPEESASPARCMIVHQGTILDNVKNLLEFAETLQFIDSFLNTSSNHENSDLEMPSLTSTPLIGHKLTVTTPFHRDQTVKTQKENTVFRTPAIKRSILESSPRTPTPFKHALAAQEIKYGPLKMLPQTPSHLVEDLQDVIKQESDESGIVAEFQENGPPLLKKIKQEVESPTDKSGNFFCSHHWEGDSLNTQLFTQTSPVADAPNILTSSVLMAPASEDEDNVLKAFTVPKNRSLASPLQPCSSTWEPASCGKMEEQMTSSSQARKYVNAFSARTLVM
How it was run: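 In this HepG2 transient-transfection format, cis-regulated reporter mRNA is quantified 24 h post-dosing by RT-PCR with capillary electrophoresis, fitted bidirectionally to DMSO baseline.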

[6] = ATG_NFI_CIS: Attagene CIS-FACTORIAL HepG2 Assay for human Nuclear Factor I (NFI) (AID 2282989); conditions: HepG2 cis-regulatory reporter, NFI response element transcription; actives raise or lower the signal
How it was run: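 Transient MRTU transfection of HepG2 → 24 h chemical dosing → total RNA, oligo(dT) RT → PCR, 6-FAM primer extension, HpaI cut → capillary electrophoresis. Endpoint fitted bidirectionally relative to DMSO.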

[7] = molecular target: Myc proto-oncogene protein (Homo sapiens) (UniProt P01106); test: ATG_Myc_CIS: Attagene CIS-FACTORIAL HepG2 Assay for human Myelocytomatosis (Myc) Proto-Oncogene Transcription Factor (AID 2282990); conditions: HepG2, Attagene cis-reporter transcription factor activity; actives raise or lower the signal
Sequence of Myc proto-oncogene protein (Homo sapiens) (P01106 whole entry, looked up): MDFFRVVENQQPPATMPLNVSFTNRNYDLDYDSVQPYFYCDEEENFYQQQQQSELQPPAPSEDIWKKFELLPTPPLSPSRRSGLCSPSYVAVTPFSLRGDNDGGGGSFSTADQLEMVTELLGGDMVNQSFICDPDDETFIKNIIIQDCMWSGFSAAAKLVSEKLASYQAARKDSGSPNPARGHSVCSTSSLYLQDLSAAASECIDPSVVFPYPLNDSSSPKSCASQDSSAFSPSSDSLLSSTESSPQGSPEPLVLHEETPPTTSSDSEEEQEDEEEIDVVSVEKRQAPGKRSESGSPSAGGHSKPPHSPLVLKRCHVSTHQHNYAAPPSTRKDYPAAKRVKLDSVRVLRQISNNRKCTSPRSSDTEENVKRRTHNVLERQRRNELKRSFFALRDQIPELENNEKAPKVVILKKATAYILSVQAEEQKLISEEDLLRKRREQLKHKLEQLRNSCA
How it was run: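 HepG2, transient MRTU transfection (cis promoters, endogenous TFs); 24 h dosing; TriZol RNA → oligo(dT) RT → PCR → 6-FAM primer extension → HpaI cut → CE. Bidirectional fit vs DMSO.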

[8] = ATG_NF_kB_CIS: Attagene CIS-FACTORIAL HepG2 Assay for human Nuclear Factor Kappa B (NF-kB) (AID 2282991); conditions: HepG2 Attagene cis-factorial NF-kB reporter mRNA; actives raise or lower the signal
How it was run: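 Endpoint from a 52-component multiplexed HepG2 reporter panel: cis-regulated transcription units transiently transfected, 24 h dosing, reporter mRNA quantified by RT-PCR and capillary electrophoresis, scored as increase or decrease against DMSO.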

[9] = ATG_NRF2_ARE_CIS: Attagene CIS-FACTORIAL HepG2 Assay for human Nuclear Factor Erythroid 2 Related Factor 2 (NFR2) response to Antioxidant Response Elements (ARE) (AID 2282992); conditions: HepG2 Attagene ARE/NRF2 reporter, transcription factor activity; actives raise or lower the signal;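 as to AC50: reporter mRNA level measured by RT-PCR and capillary electrophoresis fluorescence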
How it was run: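 Readout: reporter mRNA quantified by RT-PCR plus FAM-labelled primer extension, HpaI digestion and capillary electrophoresis, 24 h after dosing transfected HepG2 cells. Gain or loss of signal is fitted bidirectionally against DMSO baseline.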

[10] = ATG_Oct_MLP_CIS: Attagene CIS-FACTORIAL HepG2 Assay for human Octamer-Binding Transcription Factor (Oct) (AID 2282993); conditions: HepG2 Attagene cis-factorial Oct reporter, mRNA; actives raise or lower the signal
How it was run: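 Transient MRTU transfection of HepG2 → 24 h compound treatment → RNA isolation, reverse transcription, PCR → 6-FAM primer extension, HpaI digest → capillary electrophoresis. Activity fitted both directions against DMSO.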

[11] = molecular target: Cellular tumor antigen p53 (Homo sapiens) (UniProt P04637); test: ATG_p53_CIS: Attagene CIS-FACTORIAL HepG2 Assay for human p53 Transcription Factor (AID 2282994); conditions: HepG2 p53 cis-element reporter, Attagene mRNA; actives raise or lower the signal
Sequence of Cellular tumor antigen p53 (Homo sapiens) (P04637 whole entry, looked up): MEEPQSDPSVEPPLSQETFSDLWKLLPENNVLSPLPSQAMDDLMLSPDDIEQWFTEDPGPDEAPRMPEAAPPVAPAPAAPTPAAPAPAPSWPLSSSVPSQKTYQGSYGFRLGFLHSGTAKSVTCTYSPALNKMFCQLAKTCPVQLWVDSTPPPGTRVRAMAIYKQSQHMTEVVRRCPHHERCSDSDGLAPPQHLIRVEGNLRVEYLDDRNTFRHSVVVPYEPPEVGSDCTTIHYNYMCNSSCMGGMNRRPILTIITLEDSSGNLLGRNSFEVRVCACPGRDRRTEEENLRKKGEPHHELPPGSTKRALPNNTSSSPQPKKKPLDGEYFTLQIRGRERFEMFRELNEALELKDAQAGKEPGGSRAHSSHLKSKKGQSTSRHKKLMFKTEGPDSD
How it was run: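 Read-out: reporter mRNA by RT-PCR plus capillary electrophoresis with fluorescence detection. Human HepG2 liver cells carried transfected multi-reporter cis-element constructs, dosed 24 h. Gain or loss of signal fitted bidirectionally against DMSO control.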

[12] = BSK_3C_TissueFactor: BioMAP Diversity Plus: 3C Assay for Tissue Factor Biomarker Activity (AID 2282997); conditions: BioMAP 3C HUVEC, tissue factor biomarker readout; actives raise or lower the signal
How it was run: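 Tissue Factor measured by ELISA, 24 h after treatment of primary HUVEC in the BioMAP 3C setting.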

[13] = BSK_3C_uPAR: BioMAP Diversity Plus: 3C Assay for Urokinase-type plasminogen activator receptor (uPAR) Biomarker Activity (AID 2282998); conditions: BioMAP 3C HUVEC, uPAR biomarker ELISA; actives raise or lower the signal
How it was run: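 ELISA readout of uPAR on human vascular endothelium (umbilical vein primary cells), taken 24 h after chemical dosing. Increases and decreases are both fitted relative to DMSO vehicle.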

[14] = BSK_3C_VCAM1: BioMAP Diversity Plus: 3C Assay for Vascular cell adhesion molecule 1 (VCAM1) Biomarker Activity (AID 2282999); conditions: BioMAP 3C HUVEC, VCAM1 ELISA, cytokine-stimulated; actives raise or lower the signal
How it was run: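 Activity fitted in both directions relative to DMSO, with ELISA measurement of the surface marker on primary HUVEC (3C) at 24 h post-treatment; parallel SRB staining (0.1% SRB, TCA-fixed, 560 nm) flagged overt cytotoxicity.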

[15] = BSK_4H_Eotaxin3: BioMAP Diversity Plus: 4H Assay for Eotaxin 3 Biomarker Activity (AID 2283000); conditions: primary human endothelial cells (HUVEC); actives raise or lower the signal
How it was run: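 Eotaxin-3 (CCL26) levels were measured by ELISA in HUVEC primary cultures 24 h post-dosing. Gain or loss of signal was fitted in both directions, with DMSO serving as baseline and negative control.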

[16] = molecular target: Hepatocyte nuclear factor 4-alpha (Homo sapiens) (UniProt P41235); test: ATG_HNF4a_TRANS: Attagene TRANS-FACTORIAL HepG2 Assay for human Hepatocyte Nuclear Factor 4 alpha (HNF4a) (AID 2282982; active = hit-call score of the fitted dose curve at least 0.9, where 1 is the maximum); conditions: HepG2 HNF4a transactivation reporter, mRNA readout
Sequence of Hepatocyte nuclear factor 4-alpha (Homo sapiens) (P41235 whole entry, looked up): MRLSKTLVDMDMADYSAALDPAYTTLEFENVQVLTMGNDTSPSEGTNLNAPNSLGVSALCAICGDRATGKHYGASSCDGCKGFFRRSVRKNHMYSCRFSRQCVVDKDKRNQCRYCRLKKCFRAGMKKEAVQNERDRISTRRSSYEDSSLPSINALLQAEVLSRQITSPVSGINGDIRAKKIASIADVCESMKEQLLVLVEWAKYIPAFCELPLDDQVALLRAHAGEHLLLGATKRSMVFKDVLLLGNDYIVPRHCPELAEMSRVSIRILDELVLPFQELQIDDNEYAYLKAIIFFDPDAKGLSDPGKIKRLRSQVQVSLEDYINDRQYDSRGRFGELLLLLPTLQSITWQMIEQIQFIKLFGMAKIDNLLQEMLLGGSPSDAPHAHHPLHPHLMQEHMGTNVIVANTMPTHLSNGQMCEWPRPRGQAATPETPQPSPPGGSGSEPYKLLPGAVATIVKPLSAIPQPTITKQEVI
How it was run: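 Multiplexed reporter assay: transfected HepG2, 24 h exposure, total RNA → oligo(dT) RT → PCR → 6-FAM extension → HpaI digest → CE fluorescence. DMSO = negative control.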

[17] = molecular target: Nuclear respiratory factor 1 (Homo sapiens) (UniProt Q16656); test: ATG_NRF1_CIS: Attagene CIS-FACTORIAL HepG2 Assay for human Nuclear Respiratory Factor 1 (NRF1) Orphan Gene (AID 2282987); conditions: HepG2 NRF1 cis-element reporter, Attagene multiplex; actives raise or lower the signal
Sequence of Nuclear respiratory factor 1 (Homo sapiens) (Q16656 whole entry, looked up): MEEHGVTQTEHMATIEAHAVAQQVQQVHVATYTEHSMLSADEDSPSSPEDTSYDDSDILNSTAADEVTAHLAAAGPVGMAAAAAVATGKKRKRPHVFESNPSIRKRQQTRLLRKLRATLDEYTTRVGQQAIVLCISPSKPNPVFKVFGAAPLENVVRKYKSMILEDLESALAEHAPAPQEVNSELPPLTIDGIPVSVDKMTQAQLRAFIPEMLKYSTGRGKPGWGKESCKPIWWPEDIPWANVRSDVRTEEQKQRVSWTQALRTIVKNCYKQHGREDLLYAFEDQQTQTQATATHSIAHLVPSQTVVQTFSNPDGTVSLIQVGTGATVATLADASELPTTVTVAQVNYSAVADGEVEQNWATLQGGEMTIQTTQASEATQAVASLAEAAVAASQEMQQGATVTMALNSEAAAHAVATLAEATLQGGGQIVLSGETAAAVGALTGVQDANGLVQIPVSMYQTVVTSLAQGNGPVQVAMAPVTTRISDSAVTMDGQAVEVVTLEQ
How it was run: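 Using DMSO as baseline, gain- or loss-of-signal was fitted for reporter mRNA levels in HepG2 cells transiently transfected with cis-regulated reporter units. Samples were taken 24 h after dosing and read by RT-PCR with capillary electrophoresis.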

[18] = ATG_M_06_TRANS: Attagene TRANS-FACTORIAL HepG2 Assay for M06 Transcription Factor (Internal Marker) (AID 2282983; active = hit-call score of the fitted dose curve at least 0.9, where 1 is the maximum;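 also: reporter transcript level by RT-PCR then capillary electrophoresis fluorescence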); conditions: HepG2 Attagene TRANS M06 internal marker reporter
How it was run: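 mRNA levels of a reporter transcript, quantified as FAM fluorescence on capillary electrophoresis, served as readout. HepG2 cells expressing exogenous GAL4-chimera reporter constructs were exposed for 24 h. Gain of signal over DMSO was evaluated.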

[19] = molecular target: Oxysterols receptor LXR-alpha (Homo sapiens) (UniProt Q13133); test: ATG_LXRa_TRANS: Attagene TRANS-FACTORIAL HepG2 Assay for human Liver X Receptor alpha (LXRa) (AID 2282980; active = hit-call score of the fitted dose curve at least 0.9, where 1 is the maximum); conditions: HepG2 Attagene TRANS reporter, LXRa transactivation
How it was run: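 HepG2 cells transiently transfected with GAL4-UAS reporter units for chimeric NR-Gal4 proteins, exposed to chemicals for 24 h. Reporter mRNA quantified by RT-PCR and capillary electrophoresis; gain of signal fitted relative to DMSO.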

[20] = molecular target: Oxysterols receptor LXR-beta (Homo sapiens) (UniProt P55055); test: ATG_LXRb_TRANS: Attagene TRANS-FACTORIAL HepG2 Assay for human Liver X Receptor beta (LXRb) (AID 2282981; active = hit-call score of the fitted dose curve at least 0.9, where 1 is the maximum); conditions: HepG2 Attagene TRANS GAL4-LXRb reporter, mRNA
Sequence of Oxysterols receptor LXR-beta (Homo sapiens) (P55055 whole entry, looked up, the tested form may be a part): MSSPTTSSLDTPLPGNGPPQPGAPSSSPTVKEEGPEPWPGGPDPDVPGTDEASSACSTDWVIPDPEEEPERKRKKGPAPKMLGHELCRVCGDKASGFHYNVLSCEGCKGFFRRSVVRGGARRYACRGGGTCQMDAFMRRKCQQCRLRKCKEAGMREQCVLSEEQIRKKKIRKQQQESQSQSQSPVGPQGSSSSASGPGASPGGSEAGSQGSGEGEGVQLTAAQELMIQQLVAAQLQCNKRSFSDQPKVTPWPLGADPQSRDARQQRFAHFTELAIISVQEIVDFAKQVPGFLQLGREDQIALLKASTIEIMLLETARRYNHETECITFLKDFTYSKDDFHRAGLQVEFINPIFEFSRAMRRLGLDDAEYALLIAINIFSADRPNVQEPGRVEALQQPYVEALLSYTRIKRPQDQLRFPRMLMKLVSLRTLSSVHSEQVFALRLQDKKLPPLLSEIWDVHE
How it was run: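 After 24 h of chemical treatment, transfected HepG2 cells yield total RNA; reporter cDNA is PCR-amplified, FAM-labelled, HpaI-cut and run on capillary electrophoresis. Signal reflects chimeric LXRb-Gal4 activity on GAL4-UAS reporters.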

Measured: AC50

Clc1cc(Cl)c(-c2c(Cl)c(Cl)cc(Cl)c2Cl)cc1Cl
active: [9] 26.7 µM | [12] 10 µM | [13] 17.1 µM | [14] 12.9 µM | [15] 12.5 µM
not listed: [16] | [17] | [18] | [19] | [20]
inactive: all other assays above

CCCCCCCCCCCCS(=O)(=O)Cl
inactive: [1] | [2] | [16] | [3] | [5] | [17] | [6] | [7] | [8] | [9] | [11]

CCCCN(CCCC)C(=O)N(CCCC)CCCC
active: [2] 15.6 µM | [4] 42.9 µM | [17] 40.2 µM | [6] 60.3 µM | [8] 52.8 µM | [9] 61.6 µM | [11] 33.4 µM | [12] 6.23 µM | [13] 10.7 µM | [14] 8.82 µM | [15] 9.73 µM
inactive: [1] | [18] | [3] | [5] | [10]

CCNCCO
not listed: [3] | [11] | [12] | [13] | [14] | [15] | [19] | [20]
inactive: all other assays above

C=C(C)[C@H]1CC=C(C)C(=O)C1
not listed: [2] | [4] | [10] | [11]
inactive: all other assays above

CCCCCCCCN1CCCC1=O
inactive: [1] | [2] | [18] | [5] | [17] | [6] | [7] | [10]
active: [9] 66.8 µM | [11] 72.6 µM

CC1=C(Br)C(=O)C(Br)=C/C1=C(/c1ccccc1S(=O)(=O)O)c1cc(Br)c(O)c(Br)c1C
inactive: [1] | [2] | [18] | [4] | [17] | [6] | [7] | [8] | [9] | [10]

Clc1ccc(C(c2ccccc2Cl)C(Cl)Cl)cc1 (stereo not drawn)
active: [6] 34.7 µM | [8] 100 µM | [9] 52 µM | [10] 26.7 µM
inactive: [1] | [2] | [18] | [3] | [5] | [7] | [11]

Nc1ccccc1[N+](=O)[O-]
not listed: [10] | [12] | [13] | [14] | [15] | [16] | [19]
inactive: all other assays above

Cc1c(OCC(F)(F)F)ccnc1CS(=O)c1nc2ccccc2[nH]1 (stereo not drawn)
active: [4] 36.7 µM | [17] 128 µM | [9] 49.1 µM
not listed: [12] | [13] | [14] | [15] | [16] | [19]
inactive: all other assays above
